Compounds with a hit are over-represented: about 3.8% of the library has one in this group of screens.
HepG2 viability = kills HepG2 cells in TGF-b inhibitor counter-screen. HepG2 CAGA-GFP viability, ATP luminescence, 18 h. Potency, µM (top dose mostly 46.1 µM), usual class: cytotoxic. actives 0.76% (n = 410,000). AID 588856
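CellTiter-Glo luminescence gave cytotoxicity after 18 hours at 37 degrees C. The cells were HepG2 CAGA-GFP in 1% FBS DMEM, stimulated with 500 pg/mL TGF-beta after compound addition. %Activity was normalised to no-cell wells (complete cell-killing) and DMSO (no toxicity), and curves were fitted and classified.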
ATXN2 expr inh = reduces ATXN2 reporter expression in HEK-293 cells; HEK-293 ATXN2-luciferase reporter, luminescence, 24 h; Potency, µM (highest dose often 57 µM), usual class: inhibitors; actives 0.72% (n = 360,000); AID 1745845; note: nearly all actives have a fitted effect of over 55% in size
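qHTS (up to 57 uM final) was run with 24 h compound exposure of reporter cells at 37 °C. Each well was multiplexed: SteadyGlo luminescence measured ATXN2-luciferase expression after a fluorogenic Gly-Phe-AFC viability readout (25 uM final).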
S2 tox = viability counter-screen for ATXN expression inhibitors; Potency, µM (series often up to 56.7 µM), usual class: cytotoxic; actives 0.49% (n = 400,000); AID 651635; S2 cells (HEK-293 line with an ATXN2-luciferase reporter) viability, CellTiter-Fluor protease fluorescence, 24 h; note: nearly all actives have a fitted effect of over 40% in size
HT1080NT lethal = kills 2HG-producing HT-1080-NT fibrosarcoma cells; actives 1.6% (n = 360,000); HT-1080-NT fibrosarcoma viability, CellTiter-Glo ATP luminescence, 48 h; Potency, µM (doses to about 46.1 µM), hits mostly cytotoxic;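 note: NT is the 2HG producing partner of a matched IDH1 knockdown line; nearly all actives have a fitted effect of over 55% in size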
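A 48-hour cytotoxicity screen used HT-1080-NT cells plated 2 hours before compound delivery. ATP-based CellTiter-Glo luminescence measured viability, normalized to DMSO and no-cell controls.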
TGFb inhibitor = inhibitors of TGF-b signaling | HepG2 CAGA-GFP TGF-b/SMAD3 reporter, GFP fluorescence, 18 h; TGF-beta stimulated, 500 pg/mL final | Potency, µM (doses to about 46.1 µM), actives largely listed as inhibitors | actives 1.2% (n = 410,000) | AID 588855; note: nearly all actives have a fitted effect of over 65% in size
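Read-out: total well GFP (ex488/em500-530) summed from mean per-cell fluorescence. Cells: HEPG2 CAGA-GFP, 1% FBS DMEM, 18 h at 37 degrees C with 500 pg/mL final TGF-beta. Unstimulated wells served as the full-inhibition control; stimulated DMSO wells = 0%.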
HT1080 IDH1KD tx = HT-1080 IDH1 knockdown cell toxicity (counter line); HT-1080 IDH1 knockdown viability, ATP luminescence, 48 h; Potency, µM (highest dose often 46.1 µM), hits mostly cytotoxic; actives 2% (n = 360,000); AID 686971
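IDH1KD HT-1080 cells, 750/well, RPMI + 5% FBS; compound pinned after 2 h settling; 48 h, 37 °C; CellTiter-Glo luminescence; % activity normalised to DMSO and no-cell wells; curves fitted, classed by r2 and efficacy.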
Hits are given with their value; 0 = inactive; ? = inconclusive; - = no result given; ! = a repeat was not active; [ ] = dose if it differs, or a comment. Calls come from the whole dose curve; as a rule, active = well fitted curve in the direction sought with a large enough effect; inconclusive = small, poorly fitted or top-dose-only effect, or another doubt; inactive = no such curve, though single readings can be large; an effect the other way counts as inactive or inconclusive.

SMILES	HepG2 viability	ATXN2 expr inh	S2 tox	HT1080NT lethal	TGFb inhibitor	HT1080 IDH1KD tx
COc1ccccc1N1CCN(C2=Nc3cccc4cccc2c34)CC1	0	0[11.3 µM]	?	?	0	13µM
O=C(NCCSc1ccccc1)c1ccc(Br)cc1	0	0	0	0	0	0
O=C(CO)N1CCC(c2[nH]nc(-c3ccc(Cl)cc3)c2-c2ccncn2)CC1	-	0	-	-	-	-
CCOC(=O)c1cnc(-n2nc(C)cc2C)nc1NC1CCCC1	11µM	?	?	?	?	?
CCc1ccc(NS(=O)(=O)c2ccc3[nH]cc(C(=O)NCc4ccc(C)cc4)c(=O)c3c2)cc1	20µM	?	0	-	?	-
CCCN1CCN(CC2=C(C(=O)OCC)C(c3cccc(OC)c3OC)NC(=O)N2)CC1 (stereo not drawn)	0	0	0	-	0	-
O=C(Cn1ncc(Cl)c(Cl)c1=O)Nc1ccc2c(c1)OCO2	0	?	-	?	?	18µM
COc1ccc(Cc2nnc(N/N=C/c3ccc(Br)cc3)[nH]c2=O)cc1OC	0	0	0	?	0	0
CCc1cc(=O)[nH]c(SCc2nc(-c3ccc(C(F)(F)F)cc3)no2)n1	0	-	-	-	0	-
COc1ccc(/C=N/NC(=O)c2ccccc2[N+](=O)[O-])cc1CN1CCc2cc(OC)c(OC)cc2C1C (stereo not drawn)	0	0	0	0	0	0
Cc1cc(C)n2c(Nc3ccccc3)c(-c3ccc(C)o3)nc2n1	-	-	-	0	-	0
O=C(COc1ccccc1)NCCc1csc(-c2ccc(Cl)cc2)n1	0	0	0	-	11µM	-
CN1CCN(Cc2nc3ccccc3c(=O)n2Cc2nc(-c3ccc4ccccc4c3)cs2)CC1	16µM!	?	-	5.8µM	?	3.7µM
CN(C)c1ccc(C=c2c3ccccc3n3c2c2ccccc2[n+]3C)cc1	0	6.3µM	?	23µM	2.5µM	8.2µM
Cc1[nH]n(-c2ccccc2)c(=O)c1Sc1ccc(Cl)cc1	0	0	0	0	0	0
O=C(NC(c1ccc(-c2ccccc2)cc1)c1cnccn1)C1CCN(Cc2ccc(Cl)c(Cl)c2)CC1 (stereo not drawn)	0	0	?	0	?	0
O=C1C(Nc2ccccc2)=C(N2CCCCC2)C(=O)c2ccccc21	0	0	?	?	0	?
COCCSc1nnc(NC(=O)CCS(=O)(=O)c2ccccc2)s1	0	0	0	?	?	23µM
Cn1cc(CCCC(=O)NCc2cccc(Br)c2)c2ccccc21	0	-	-	-	?	-
CCOc1ccc(N(C(=O)c2ccc(Cl)cc2)S(=O)(=O)c2ccc3c(c2)n(C)c(=O)n3C)cc1	0	0	0	-	0	-
N#Cc1c(N)nc2c(c1-c1ccc3c(c1)OCO3)CCc1ccccc1-2	0	0	0	?	0	16.4µM
COc1ccc(/C=C/C(=O)NCC(=O)N/N=C/c2cc(Br)ccc2OCc2ccccc2)cc1	0	0	15.8µM	?	0	0[9.24 µM]
OCCN1CCN(CC/C=C2/c3ccccc3Sc3ccc(Cl)cc32)CC1	0	?	?	?	?	?
O=C(Nc1nc(=O)c2ccccc2s1)c1ccc(Cl)cc1	0	0	0	0	0	0
C=CCc1c(C)nc(-c2ccccc2)nc1N/N=C/c1ccccc1	0	-	0	0	?	0
SMILES	HepG2 viability	ATXN2 expr inh	S2 tox	HT1080NT lethal	TGFb inhibitor	HT1080 IDH1KD tx
COc1ccc(NC(=O)[C@@H](c2ccccc2)N2Cc3ccccc3C2=O)cc1OC	0	0	0	-	0	-
CCOC(=O)c1ccccc1NC(=O)N1CCCn2nc(C)cc21	0	0	?	-	0	-
CC(NCC(O)COc1ccc2ccccc2c1)c1ccccc1 (stereo not drawn)	11µM	18µM	?	18µM	?	13µM
CC(C)COC(=O)c1cccc2c1-c1ccccc1/C2=N\O	0	0	?	?	14µM	?
S=C1SCN(CC2CC2)CN1CC1CC1	0	?	0	?	11.2µM	0
CCOc1ccc(/C=C/[N+](=O)[O-])c2ccccc12	0	25µM	?	?	5µM	13µM
O=[N+]([O-])c1cc(-c2nc(-c3ccccc3)no2)ccc1N1CCCC1	0	?	0	-	0	-
COc1ccc(OCC(=O)Nc2c(C(=O)N(CCN(C)C)Cc3ccco3)oc3ccccc23)cc1	0	0	0	?	22µM	?
CC(C)S(=O)(=O)c1oc(-c2cccs2)nc1S(=O)(=O)c1ccc(F)cc1	3.5µM	-	-	-	2.5µM	-
Cc1ccc(C(=O)O/N=C(\N)Cc2cccs2)cc1[N+](=O)[O-]	0	0	0	0	0	0
Cc1ccc(-c2cnc(C3CC3)o2)cc1S(=O)(=O)Nc1cccc(C#N)c1	0	?	?	-	0	-
CCOc1cccc(CNCCO)c1OCc1ccc(Cl)cc1	0	0	0	0	0	0
CCOC(=O)c1cccc(NC(=O)CN2C(=O)CC(C)(C)Sc3ccccc32)c1	0	0	28µM	-	0	-
CCCC(=O)Nc1nc(C)c(-c2csc(Nc3cc(OC)ccc3OC)n2)s1	0	0	0	0	0	0
Cc1cc(-c2ccccc2)nc2cc(C(=O)N(Cc3ccccc3)Cc3ccccc3)nn12	0	?	?	?	?	16µM
Cc1ccc(CCNC(=O)c2cc3n(n2)CCCN(Cc2ccc(C)cc2)C3=O)cc1	0	0	0	-	0	-
COc1ccccc1N1CCN(C(=O)c2c(C)oc3ncn(CC(C)C)c(=O)c23)CC1	0	0	0	-	0	-
CCOC(=O)Cn1cc(/C=N/N2C(=O)C3C4C=CC(C4)C3C2=O)c2ccccc21 (stereo not drawn)	0	0	0	0	6.31µM	0
COC(=O)C1Cc2c([nH]c3ccccc23)C2CCC(=O)N12 (stereo not drawn)	0	-	0	0	0	0
Cc1cc(C)n(-c2nc(NCc3cccnc3)c3c4c(sc3n2)COC(C)(C)C4)n1	0	0	0	?	?	23µM
Cc1ccc(Cn2c(C(=O)O)c(CNCc3ccccc3Cl)c3ccc(C)cc32)cc1	0	0	?	-	?	-
CCCCOc1ccc(CC(=O)N(C)O)cc1	0	-	-	-	0	-
COCC(C)n1c(-c2ccc3c(c2)NC(=O)CO3)csc1=Nc1ccc(OC(F)F)cc1 (stereo not drawn)	13µM!	0	0	21µM!	?	?
COc1ccc(-n2nnnc2C2CCN(S(=O)(=O)c3cc(Cl)ccc3OC)CC2)cc1	0	-	-	-	?	-
O=C(COc1ccccc1C(=O)Nc1cccc(F)c1)Nc1ccc(Br)cc1	0	-	-	-	0	-
Cc1ccc(N2CC(NC(=O)c3ccc(S(=O)(=O)N4CCCC4)cc3)CC2=O)cc1 (stereo not drawn)	0	-	-	-	0	-
